The panel holds about 83,000 compounds, 20% with a hit somewhere; the sample as a whole holds those more often.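 A percent growth of 40 corresponds to 60% growth inhibition; 0 means no net growth; -100 means all cells died. Active threshold: below 10.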 Values without a mark were called inactive. Active and inactive are the calls of the source.
Each molecule was assayed on EKVX NSCLC (assay: NCI-60 one-dose screen, 48 h (100 = growth as untreated, 0 = no growth, -100 = all killed)). Conditions: 10 µM unless noted.

Row | Structure (SMILES) | growth
1 | CC(=O)n1c(/C(C#N)=C/c2ccc(N(C)C)cc2)cc2ccccc21 | 36.8%
2 | C[C@H]1[C@H]2C3=CC[C@@H]4[C@@]5(C)C/C(=C/c6ccco6)C(=O)C(C)(C)[C@@H]5CC[C@@]4(C)[C@]3(C)CC[C@@]2(C(=O)N2CCOCC2)CC[C@@H]1C | 88.4%
3 | Fc1ccc(Nc2ccc3c(OCCCN4CCOCC4)cccc3n2)cc1F | 81.4%
4 | COc1cccc(-c2nn(-c3ccccc3)cc2-c2ccnc(NCCNS(=O)(=O)c3ccc(C(F)(F)F)cc3)c2)c1 | 29.4%
5 | Cn1cnc2c1c(=O)n(CCC(=O)Nc1ccc(F)cc1)c(=O)n2C | 107%
6 | COCCNC1=C(Cl)C(=O)c2ccccc2C1=O | 108%
7 | CCCCn1c(-c2ccc(O)cc2)cn2c3c(=O)[nH]c(=O)n(C)c3nc12 | 85.9%
8 | Cc1ccc(N(CC(=O)Nc2ccc(S(=O)(=O)NC3CCN(C)CC3)cc2)S(=O)(=O)c2ccc(Cl)cc2)cc1 | 99.4%
9 | CC(=O)OC[C@]12CC[C@@H](/C(C)=N/O)[C@@H]1[C@H]1CC[C@@H]3[C@@]4(C)CCCNC(C)(C)[C@@H]4CC[C@@]3(C)[C@]1(C)CC2 | 84.6%
10 | Clc1ccc(Cn2cc(-c3nc4ccc(Br)nc4n3Cc3ccc(Cl)cc3)c3cccnc32)cc1 | 77.8%
11 | CN1CCN(CCOc2ccc(-c3cnc4c(-c5cccc(F)c5)cnn4c3)cc2)CC1 | 76.3%
12 | CN1CCN(c2nc(-c3csc(-c4cccs4)n3)cc3ccccc23)CC1 | 68.3%
13 | CCN(CC)CCCCCCNc1ccnc2cc(Cl)ccc12 | 76.5%
14 | CCCCCCCC(=O)SCC/C=C/[C@@H]1CC(=O)NCc2cccc(n2)CN(Cc2ccc(Cl)cc2)CC(=O)N[C@@H](C(C)C)C(=O)O1 | 32.5%
15 | c1cc(N2CCCC2)c2nc(-c3[nH]ncc3Nc3ncnc4[nH]ccc34)[nH]c2c1 | -31% (active)
16 | COc1ccc(C2=NN(c3nc(-c4ccc(OC)cc4)c(C#N)c(=O)n3C)C(=O)CC2)cc1 | 107%
17 | Cc1ccc(S(=O)(=O)Nc2ccc(-c3cc(-c4cccc(F)c4)c(C#N)c(N)n3)cc2)cc1 | 51.6%
18 | CC(C)(C)c1ccc(OCCCCCCCN2CCNCC2)cc1 | 70%
19 | COC(=O)CNc1nc(N(C)O)nc(N(C)O)n1 | 48.2%
20 | COc1cc2ncnc(Nc3ccc(Oc4ccnc(C)c4)c(C)c3)c2cc1NC(=O)CC1CCSS1 (stereo unspecified) | -1.66% (active)
21 | C=C(C)[C@@H]1CC[C@]2(C)[C@H](CC[C@@H]3[C@H]4[C@H]5OC[C@@]4(CCC5(C)C)CC[C@]32C)[C@@]1(C)CCCN | 71.2%
22 | c1ccc(-c2nc(Nc3ccc(-c4nc5ccccc5[nH]4)cc3)nc(N3CCOCC3)n2)cc1 | -66.9% (active)
23 | CCOC(=O)C1OC1(c1ccccc1)c1ccccc1 (stereo unspecified) | 101%
24 | CCN1CCN(C(=O)[C@@]2(C)CC[C@]3(C)CC[C@]4(C)C(=CC(=O)[C@@H]5[C@@]6(C)CC[C@H](OCCC#N)C(C)(C)[C@@H]6CC[C@]54C)[C@@H]3C2)CC1 | 85.7%
25 | O=S(=O)(NCCNc1cc(-c2cn(-c3ccccc3)nc2-c2cccc(O)c2)ccn1)c1cccc(F)c1 | 46.6%
26 | N#CC1=C(N)Oc2ccc3ccccc3c2C1c1ccccc1 (stereo unspecified) | 39%
27 | COc1ccc(-c2cc(=O)oc3ccc(Cl)cc23)cc1F | 38.3%

The molecules below were run on SN12C renal in the same assay as above. Conditions: 10 µM unless noted.

Row | Structure (SMILES) | growth
28 | COC(=O)[C@]12CC[C@@H](C)[C@H](C)[C@@H]1C1=CC[C@@H]3[C@@]4(C)C[C@@H](OC(C)=O)[C@H](O)[C@@](C)(COC(C)=O)[C@@H]4[C@H](O)C[C@@]3(C)[C@]1(C)CC2 | -69.9% (active)
29 | N#Cc1c(-c2ccco2)nc2c(c(-c3ccccc3)nn2-c2ccccc2)c1-c1ccc(O)cc1 | 82.4%
30 | CC(=O)c1c(C)[nH]c(-c2nc3ccc(N4CCN(C)CC4)cc3[nH]2)c1-c1ccc2c(c1)OCCO2 | 58.5%
31 | COc1ccc(C(=O)c2ccc(C)cc2)c(OC)c1OC | 91.8%
32 | C[C@H]1OC(=O)/C=C/[C@@H](O)[C@@H](O)CCCCCCCC[C@@H]1O | 101%
33 | COc1ccccc1-n1cnc(N)c1C(=O)c1cc(OC)c(OC)c(OC)c1 | 62.3%
34 | COc1ccc(/C=C(\C#N)c2cc3ccccc3n2S(C)(=O)=O)cc1 | 90.8%
35 | Cc1cccc2c1NC(=O)[C@@]21[C@H](C(=O)c2ccccc2)[C@]2(C(=O)Nc3ccccc32)[C@H]2CCCN21 | 10.3% [100 µM]
36 | N=c1ccc2nc3c(cc(N)c4ccccc43)oc-2c1 | -95.2% (active)
37 | COc1cccc(-c2nn(-c3ccccc3)cc2-c2ccnc(NCCCNS(=O)(=O)c3ccc(Br)cc3)c2)c1 | 57.1%
38 | Cc1ccc(-c2nn(Cc3cn(-c4cc(C)nc5ccccc45)nn3)c3ncnc(N)c23)cc1 | 31.1%
39 | COc1ccc2c(c1)c1nc3cc(C)c(C)cc3nc1n2CCN(C)C | 17%
40 | CC(=O)n1c(/C(C#N)=C/c2ccc(N(C)C)cc2)cc2ccccc21 | 42.9%
41 | C[C@H]1[C@H]2C3=CC[C@@H]4[C@@]5(C)C/C(=C/c6ccco6)C(=O)C(C)(C)[C@@H]5CC[C@@]4(C)[C@]3(C)CC[C@@]2(C(=O)N2CCOCC2)CC[C@@H]1C | 73.8%
42 | Fc1ccc(Nc2ccc3c(OCCCN4CCOCC4)cccc3n2)cc1F | 81.6%
43 | COc1cccc(-c2nn(-c3ccccc3)cc2-c2ccnc(NCCNS(=O)(=O)c3ccc(C(F)(F)F)cc3)c2)c1 | -36.1% (active)
44 | Cn1cnc2c1c(=O)n(CCC(=O)Nc1ccc(F)cc1)c(=O)n2C | 102%
45 | COCCNC1=C(Cl)C(=O)c2ccccc2C1=O | 95.2%
46 | CCCCn1c(-c2ccc(O)cc2)cn2c3c(=O)[nH]c(=O)n(C)c3nc12 | 78%
47 | Cc1ccc(N(CC(=O)Nc2ccc(S(=O)(=O)NC3CCN(C)CC3)cc2)S(=O)(=O)c2ccc(Cl)cc2)cc1 | 85%

Row | Structure (SMILES) | growth
48 | CC(=O)OC[C@]12CC[C@@H](/C(C)=N/O)[C@@H]1[C@H]1CC[C@@H]3[C@@]4(C)CCCNC(C)(C)[C@@H]4CC[C@@]3(C)[C@]1(C)CC2 | 75.3%
49 | Clc1ccc(Cn2cc(-c3nc4ccc(Br)nc4n3Cc3ccc(Cl)cc3)c3cccnc32)cc1 | 86.8%
50 | CN1CCN(CCOc2ccc(-c3cnc4c(-c5cccc(F)c5)cnn4c3)cc2)CC1 | 60.6%
51 | CN1CCN(c2nc(-c3csc(-c4cccs4)n3)cc3ccccc23)CC1 | 71%
52 | CCN(CC)CCCCCCNc1ccnc2cc(Cl)ccc12 | 84.9%
53 | CCCCCCCC(=O)SCC/C=C/[C@@H]1CC(=O)NCc2cccc(n2)CN(Cc2ccc(Cl)cc2)CC(=O)N[C@@H](C(C)C)C(=O)O1 | 21.6%
54 | c1cc(N2CCCC2)c2nc(-c3[nH]ncc3Nc3ncnc4[nH]ccc34)[nH]c2c1 | -13.7% (active)
55 | COc1ccc(C2=NN(c3nc(-c4ccc(OC)cc4)c(C#N)c(=O)n3C)C(=O)CC2)cc1 | 88.8%
56 | Cc1ccc(S(=O)(=O)Nc2ccc(-c3cc(-c4cccc(F)c4)c(C#N)c(N)n3)cc2)cc1 | 11.5%
57 | CC(C)(C)c1ccc(OCCCCCCCN2CCNCC2)cc1 | 58.8%
58 | COC(=O)CNc1nc(N(C)O)nc(N(C)O)n1 | 49.8%
59 | COc1cc2ncnc(Nc3ccc(Oc4ccnc(C)c4)c(C)c3)c2cc1NC(=O)CC1CCSS1 (stereo unspecified) | 21.3%
60 | C=C(C)[C@@H]1CC[C@]2(C)[C@H](CC[C@@H]3[C@H]4[C@H]5OC[C@@]4(CCC5(C)C)CC[C@]32C)[C@@]1(C)CCCN | 75.6%
61 | c1ccc(-c2nc(Nc3ccc(-c4nc5ccccc5[nH]4)cc3)nc(N3CCOCC3)n2)cc1 | -62.8% (active)
62 | CCOC(=O)C1OC1(c1ccccc1)c1ccccc1 (stereo unspecified) | 98.7%
63 | CCN1CCN(C(=O)[C@@]2(C)CC[C@]3(C)CC[C@]4(C)C(=CC(=O)[C@@H]5[C@@]6(C)CC[C@H](OCCC#N)C(C)(C)[C@@H]6CC[C@]54C)[C@@H]3C2)CC1 | 83.1%
64 | O=S(=O)(NCCNc1cc(-c2cn(-c3ccccc3)nc2-c2cccc(O)c2)ccn1)c1cccc(F)c1 | 50.4%
65 | N#CC1=C(N)Oc2ccc3ccccc3c2C1c1ccccc1 (stereo unspecified) | 42.2%
66 | COc1ccc(-c2cc(=O)oc3ccc(Cl)cc23)cc1F | 30.6%

— PubChem BioAssay (NCI)
